Out of some 65,000 compounds screened, about 2,100 (3.2%) showed an effect of 50% or more. The median lay at about -52%. Only a selection was taken, and strong results are over-represented in it overall.

For this test, the system named is Plasmodium falciparum. As to the kind of experiment: Screen against P. falciparum Asexual Blood Stage (ABS), at 5uM. Type of test: functional, Dd2. Conditions: tested at 5 uM.
Regarding `CC(C)(C)n1nnnc1CN(CCc1ccccc1)Cc1ccccc1`, the INHIBITION is 20.2%. For `O=S(=O)(NC1CCC12CCN(CC1CCOCC1)CC2)c1ccccc1` (stereo unspecified) the value was -62.3%; for `COCCn1cncc1Cn1cccc(C(F)(F)F)c1=O`, -90.4%.

Turning to `CC(NC(=O)NC1CCN(Cc2ccncc2)CC1)c1cccc(F)c1` (stereo unspecified), the INHIBITION is given as -98.2%. Then `Cc1ccc(CCNC(=O)CC2COCCN2S(=O)(=O)N(C)C)s1` (stereo unspecified), with -49%; and `CN(C)c1ccccc1CN1CCCCC1CNS(C)(=O)=O` (stereo unspecified), with 60.5%.

`Cc1cc(N[C@H]2CN(CC(C)(C)N3CCOCC3)C[C@@H]2C2CC2)ncn1`: the INHIBITION is on record as 48.9%. For `Cc1noc(C)c1CN1Cc2ccnn2CC(C(=O)NCC2CC2)C1` (stereo unspecified) the value was -30.3%; for `COc1ccc(C(O)CN2CC(n3cc(C)cn3)C2)cc1` (stereo unspecified), 22%; for `Cc1ccc(C(=O)N2CC3(CCNCC3)c3cc(Cl)ccc32)cn1`, 37.8%. Then `CC(C)Oc1ccc(CN2CCC(c3n[nH]c4ncccc34)CC2)cc1`, with -69.9%; and `Cc1noc([C@@H]2CCO[C@@H]3CCN(Cc4ccc(C)s4)C[C@@H]32)n1`, with 10.3%. With `CC(CNC(=O)c1ccc(Cl)cc1F)N1CCN(C)CC1` (stereo unspecified), the INHIBITION stood at 64.1%.

Regarding `O=C1CCC2(CCCN(C(=O)c3cccnc3)CC2)N1` (stereo unspecified), the INHIBITION is listed as -40.9%. As for `COc1ccc(CN2C[C@H]3CC[C@](O)(c4ccc(C)cn4)[C@H]3C2)c(F)c1`, the INHIBITION is listed as 17.3%. Then `CCN(C(=O)C1=NN(c2ccccc2)C(=O)CN1)c1ccccc1`, with -66.6%; and `CC(C)NC(=O)Nc1ccc(-c2nc(C(C)C)no2)cc1`, with -60.3%; and `Cc1ncc(CNC(=O)CCOc2ccccc2)c(C2CCCN2C)n1` (stereo unspecified), with -57%. Turning to `Cc1nc(CCCNC(=O)Nc2ccc(F)cc2F)n[nH]1`, the INHIBITION is on record as -12.9%. In the case of `CCN1CCN(S(=O)(=O)c2cc(C)c(Cl)cc2C)CC1`, the INHIBITION is listed as 19.7%.

Take `CC(C)Nc1nc(N2CCCC2)nc2c1CCN(S(C)(=O)=O)CC2`: the INHIBITION turned out to be 51.5%.

Consider `CC1CN(c2ncccc2C(=O)Nc2cccc3c2CCCC3)CCN1` (stereo unspecified), for which the INHIBITION came to 10.3%. For `CCOCCCC(=O)NCC(c1ccccc1)N1CCc2sccc2C1` (stereo unspecified) the value was -59.8%; for `COC[C@]1(O)CCN(c2cc(C3CC3)ncn2)CC1(C)C`, -106%. For `CN(Cc1ccccc1)CC1CC2(CO1)CN(Cc1cnn(C)c1)C2` (stereo unspecified) the value was 52.1%. For `CCc1noc(C2CCCCN2C(=O)c2cc(C)oc2C)n1` (stereo unspecified) the value was -14.9%; for `O[C@H]1CC[C@@H](Cc2cc(-c3ccc(F)cc3)on2)O[C@@H]1CNCC1CC1`, 63.5%. `CCc1nnc2n1CCN(CC(O)c1ccc3c(c1)OCCO3)C2` (stereo unspecified): the INHIBITION is on record as 66.3%. Take `COc1ccc(Cl)cc1CCNC(=O)N(C)CC1CCOC1` (stereo unspecified): the INHIBITION was -102%.

With `Cc1noc(C)c1-c1ccnc(C2CCNCC2)c1`, the INHIBITION is on record as -51.7%. For `CCc1cccc(N2CCC(NC(=O)C3CCC3)CC2)c1`, the INHIBITION is on record as -52.2%. For `O=C1CCC2(CCC(NCc3cccnc3)CC2)N1Cc1ccccc1` (stereo unspecified) the value was -16.6%. Then `COc1cc(-c2cc(NC3CCCC3)nc3[nH]ccc23)nc(N)n1`, with 62.5%.

On to `Cc1noc(C)c1CN1Cc2cnn(C)c2C(COCC2CC2)C1` (stereo unspecified), for which the INHIBITION is given as -81.3%.

As to `CC(Oc1ccc2c(c1)OCO2)C(=O)N1CCC(N2CCOCC2)CC1` (stereo unspecified), the INHIBITION is -162%. As for `FC1(F)CCN(c2ccccc2)CC12CCN(c1ncccn1)C2` (stereo unspecified), the INHIBITION is recorded as -145%. As to `Cc1cc(C)nc(N2CCCC(c3cccc(-n4ccnc4)n3)C2)n1` (stereo unspecified), the INHIBITION was 66.3%.

Regarding `NC(=O)c1ccc(C(=O)N2CCCCC2Cn2cccn2)s1` (stereo unspecified), the INHIBITION is -33.2%.

`Clc1cccc(C(CNCc2cccnc2)N2CCOCC2)c1` (stereo unspecified): the INHIBITION is recorded as 56.9%. Then `CC(=O)Nc1ccc(-c2cn(CCn3c(C)cc(C)nc3=O)nn2)cc1`, with -49.9%. In the case of `O=C(NCCCn1ccnc1)N1CCCC1c1ccncc1` (stereo unspecified), the INHIBITION is listed as -65.7%. Consider `CN(C)c1cc2c(nn1)CCN(C(=O)c1ccc(-n3cccn3)nc1)C2`, for which the INHIBITION is -129%. In the case of `c1ccc(C2Cn3ccnc3CN2Cc2ncc[nH]2)cc1` (stereo unspecified), the INHIBITION worked out at -116%. For `COc1c(CNC2CCCOc3ccccc32)c(C)nn1C` (stereo unspecified) the value was -42.2%; for `O=C(C1CCCCC1)N1CCC2(CCCN2CC2CC2)CC1`, -19.9%.

Take `Cc1cc2n(n1)CC(CNC1CCN(CCc3ccccc3)CC1)CN2` (stereo unspecified): the INHIBITION came out at 68.6%. Then `COc1cccc(-c2noc(C3CCN(Cc4ccc(C)cc4)C3)n2)c1` (stereo unspecified), with -97.2%; and `c1ccc(CCNc2cccc(C3CCCNC3)n2)cc1` (stereo unspecified), with 66.8%; and `CSc1ccc(C(CNC(=O)C2CC2)N2CCc3sccc3C2)cc1` (stereo unspecified), with 20.6%. For `CN1CCC2(CCN(S(=O)(=O)c3ccc(-c4cnco4)s3)CC2)C1` the value was 68.4%. `c1cc(CC2CCCNC2)nc(NCCc2cnccn2)c1` (stereo unspecified): the INHIBITION was -96.3%. On to `Cc1ccc(C(=O)N2CCOC3(CCCC3)C2)c(=O)[nH]1`, for which the INHIBITION was -106%. For `Cc1cc(NCCNS(=O)(=O)c2cn(C)nc2C)c2ccccc2n1` the value was 3.35%; for `CN(CC1(O)CCCN(Cc2cccc(F)c2F)C1=O)C1CCCCC1` (stereo unspecified), 65%; for `CCc1cc(=O)n(CC(=O)N2CCC(C)CC2)c(-c2ccccc2)n1`, -53.5%.

Regarding `CCc1nnc(Nc2cccc(C3CCN(C)CC3)n2)s1`, the INHIBITION was 6.83%. Then `c1cnn(CC2CCCN2Cc2cn3ccsc3n2)c1` (stereo unspecified), with 64.9%; and `Cc1c[nH]nc1C1CCCN1Cc1ccncc1` (stereo unspecified), with -8.01%; and `CCOC(=O)c1nc(COc2ccc(CC(N)=O)cc2)no1`, with -26%. Then `CCOc1ccc(N(C)Cc2nnc(C)o2)cc1`, with 27.1%.

Take `CCC1=NN2C(=N)C(=Cc3cccn3-c3cccc(Cl)c3)C(=O)N=C2S1`: the INHIBITION was found to be -39.1%. Then `CCOc1ccccc1C1CCCN1` (stereo unspecified), with -8.92%; and `CC(=O)N1CCN(c2nc3c(cnn3C(C)(C)C)c(=O)[nH]2)CC1`, with -76.5%. For `O=C(Cc1ccccc1)N1CCC(c2nnc(-c3ccccn3)o2)CC1` the value was 2.71%. In the case of `Nc1nnnn1NCc1cccc(Cl)c1Cl`, the INHIBITION was -65.4%.

Regarding `COCc1nc(CNC(=O)C(C)n2ccnc2C(C)C)no1` (stereo unspecified), the INHIBITION is listed as -14.3%.

Source of the values: ChEMBL document CHEMBL4513216, “Probing the Open Global Health Chemical Diversity Library for Multistage-Active Starting Points for Next-Generation Antimalarials” (ACS Infect Dis, 2020).
